# Source: ChEMBL document CHEMBL1157539, “Thousands of chemical starting points for antimalarial lead identification” (Nature, 2010)
# Legend:
# Type in all cases: functional
# Plasmodium falciparum [1] = test: GSK_TCMDC: Inhibition of Plasmodium falciparum 3D7 in whole red blood cells, using parasite LDH activity as an index of growth. Test compounds present at 2uM
# Plasmodium falciparum [2] = test: GSK_TCMDC: Inhibition of Plasmodium falciparum Dd2 in whole red blood cells, using parasite LDH activity as an index of growth. Test compounds present at 2uM
# HepG2 = test: GSK_TCMDC: Percent inhibition of human HepG2 cell line. Test compounds present at 10uM.
smiles,measurement,setting,value
O=C(O)C(F)(F)F.O=C1OC2(CN1CC1CCN(Cc3ccc(-n4ccnc4)cc3)C1)c1ccccc1-c1ccccc12 (stereo unspecified),Inhibition,Plasmodium falciparum [1],96%
same,Inhibition,Plasmodium falciparum [2],0%
same,Inhibition,HepG2,25%
COc1ccc2c(NN=Cc3ccccn3)ccnc2c1,Inhibition,Plasmodium falciparum [1],100%
same,Inhibition,Plasmodium falciparum [2],96%
same,Inhibition,HepG2,14%
N#Cc1cccc(NC(=O)Nc2cccc(-c3cccc(-c4nc5cc(F)ccc5[nH]4)c3)c2)c1,Inhibition,Plasmodium falciparum [1],100%
same,Inhibition,Plasmodium falciparum [2],66%
same,Inhibition,HepG2,60%
CCCCc1ccc(-c2c(N)nc(N)nc2CC)cc1,Inhibition,Plasmodium falciparum [1],95%
same,Inhibition,Plasmodium falciparum [2],0%
same,Inhibition,HepG2,63%
COc1ccc(-c2cccc(NC(=O)c3cccc(Cl)c3)c2)cc1CNC(C)C.O=C(O)C(F)(F)F,Inhibition,Plasmodium falciparum [1],100%
same,Inhibition,Plasmodium falciparum [2],8%
same,Inhibition,HepG2,15%
Cc1c(C)c2c(c(C)c1O)CCC(C)(CCC(=O)O)O2 (stereo unspecified),Inhibition,Plasmodium falciparum [1],96%
same,Inhibition,Plasmodium falciparum [2],0%
same,Inhibition,HepG2,8%
O=C(N[C@H]1CCN(Cc2ccc(OC3CCN(Cc4ccccc4)CC3)cc2)C1)c1ccc(Cl)c(Cl)c1.O=C(O)C(F)(F)F,Inhibition,Plasmodium falciparum [1],90%
same,Inhibition,Plasmodium falciparum [2],6%
same,Inhibition,HepG2,37%
COc1ccc2c(c1)nc(CNC(=N)N)n2Cc1ccc(Cl)cc1.Cl,Inhibition,Plasmodium falciparum [1],100%
same,Inhibition,Plasmodium falciparum [2],99%
same,Inhibition,HepG2,12%
COc1ccc(CNC2CCN(C)CC2)cc1-c1ccc(S(=O)(=O)NCCc2ccccn2)c(C)c1.O=C(O)C(F)(F)F,Inhibition,Plasmodium falciparum [1],96%
same,Inhibition,Plasmodium falciparum [2],91%
same,Inhibition,HepG2,7%
Fc1ccc2[nH]c(-c3ccc(-c4ccc(CN5CCCCC5)cc4)cc3)nc2c1.O=C(O)C(F)(F)F,Inhibition,Plasmodium falciparum [1],98%
same,Inhibition,Plasmodium falciparum [2],100%
same,Inhibition,HepG2,31%
CSc1ccc2nccc(Nc3ccc(Oc4ccccc4)cc3)c2c1.Cl,Inhibition,Plasmodium falciparum [1],94%
same,Inhibition,Plasmodium falciparum [2],68%
same,Inhibition,HepG2,30%
CN(C)CCOc1ccc(NC(=O)Nc2ccnc3c(Br)cccc23)cc1Cl,Inhibition,Plasmodium falciparum [1],97%
same,Inhibition,Plasmodium falciparum [2],25%
same,Inhibition,HepG2,10%
CC(=O)N(Cc1nc(-c2cc(C(F)(F)F)cc(C(F)(F)F)c2)cs1)c1c(C)cccc1C,Inhibition,Plasmodium falciparum [1],100%
same,Inhibition,Plasmodium falciparum [2],99%
same,Inhibition,HepG2,0%
COc1cccc(Nc2nc(C)cc(Nc3cccc(C#N)c3)n2)c1,Inhibition,Plasmodium falciparum [1],100%
same,Inhibition,Plasmodium falciparum [2],92%
same,Inhibition,HepG2,0%
Cc1ccc2cc(C3NC(=O)c4ccccc4N3)c(Cl)nc2c1 (stereo unspecified),Inhibition,Plasmodium falciparum [1],91%
same,Inhibition,Plasmodium falciparum [2],38%
same,Inhibition,HepG2,0%
Cc1cc(N[C@@H](Cc2ccccc2)C(=O)Nc2ccccc2)nc(NCCc2ccccn2)n1.O=C(O)C(F)(F)F,Inhibition,Plasmodium falciparum [1],97%
same,Inhibition,Plasmodium falciparum [2],50%
same,Inhibition,HepG2,0%
O=C(NCCCCCN1CCC(c2c[nH]c3ccccc23)CC1)c1ccc(-c2ccccc2)nc1,Inhibition,Plasmodium falciparum [1],87%
same,Inhibition,Plasmodium falciparum [2],13%
same,Inhibition,HepG2,43%
Cc1cccc(CNc2nc(C)cc(N[C@@H](Cc3ccccc3)C(=O)NC3CCCC3)n2)c1.O=C(O)C(F)(F)F,Inhibition,Plasmodium falciparum [1],100%
same,Inhibition,Plasmodium falciparum [2],97%
same,Inhibition,HepG2,51%
CC(=O)Nc1ccc(C(=O)Nc2cccc(-c3ccc(-c4nc5cc(C(F)(F)F)ccc5[nH]4)cc3)c2)cn1,Inhibition,Plasmodium falciparum [1],100%
same,Inhibition,Plasmodium falciparum [2],100%
same,Inhibition,HepG2,46%
CCc1cn2c3c(cc(C(=O)N[C@@H](Cc4ccccc4)[C@H](O)CNC4CCCC4)cc13)N(C)S(=O)(=O)CC2,Inhibition,Plasmodium falciparum [1],100%
same,Inhibition,Plasmodium falciparum [2],99%
same,Inhibition,HepG2,6%
O=C(/C=C/c1ccc(Cl)c(Cl)c1)N1CCC(CCCN2CCC(c3c[nH]c4ccccc34)CC2)CC1,Inhibition,Plasmodium falciparum [1],100%
same,Inhibition,Plasmodium falciparum [2],45%
same,Inhibition,HepG2,44%
Nc1nccc2ccc(-c3cccc(O)c3)cc12,Inhibition,Plasmodium falciparum [1],95%
same,Inhibition,Plasmodium falciparum [2],71%
same,Inhibition,HepG2,43%
O=S(=O)(Nc1cccc(CCN2CCCCC2CCN2CCCC2)c1)c1ccc(Oc2ccccc2)cc1 (stereo unspecified),Inhibition,Plasmodium falciparum [1],94%
same,Inhibition,Plasmodium falciparum [2],1%
same,Inhibition,HepG2,52%
CCC[C@@H]([C@@H](CC(C)C)C(=O)N[C@H](C(=O)Nc1nccs1)C(C)(C)SCCNC(=O)OCC)N(O)C=O,Inhibition,Plasmodium falciparum [1],95%
same,Inhibition,Plasmodium falciparum [2],97%
same,Inhibition,HepG2,0%
CCN(CC)CCNC(=O)c1ccc(N/C=C2\C(=O)Nc3ccc(S(=O)(=O)Cc4c(Cl)cccc4Cl)cc32)cc1,Inhibition,Plasmodium falciparum [1],100%
same,Inhibition,Plasmodium falciparum [2],56%
same,Inhibition,HepG2,25%
Cc1ccc2c(c1)NCC21CCN(C[C@@H](O)C2CCN(c3ccnc(Cl)c3)CC2)CC1C (stereo partly specified),Inhibition,Plasmodium falciparum [1],87%
same,Inhibition,Plasmodium falciparum [2],69%
same,Inhibition,HepG2,46%
Br.COc1cccc(OC)c1OCCCON1C(=N)N=C(N)NC1(C)C,Inhibition,Plasmodium falciparum [1],95%
same,Inhibition,Plasmodium falciparum [2],96%
same,Inhibition,HepG2,53%
CN(C)CCCN1CCN(Cc2ccc(-c3ccc(-c4nc5ccccc5[nH]4)s3)cc2)CC1,Inhibition,Plasmodium falciparum [1],100%
same,Inhibition,Plasmodium falciparum [2],100%
same,Inhibition,HepG2,19%
Cc1cc(NCCC(=O)Nc2ccccc2)nc(NCC2CCCCC2)n1.O=C(O)C(F)(F)F,Inhibition,Plasmodium falciparum [1],100%
same,Inhibition,Plasmodium falciparum [2],62%
same,Inhibition,HepG2,14%
COc1ccc2nccc([C@@H](O)CN3CCC(NCCOc4ccccc4[N+](=O)[O-])CC3)c2c1.O=C(O)C(=O)O,Inhibition,Plasmodium falciparum [1],100%
same,Inhibition,Plasmodium falciparum [2],98%
same,Inhibition,HepG2,4%
CC1(C)S(=O)(=O)CC(O)CS1(=O)=O,Inhibition,Plasmodium falciparum [1],98%
same,Inhibition,Plasmodium falciparum [2],9%
same,Inhibition,HepG2,8%
Cc1ccc(Oc2cnn(C)c(=O)c2Nc2cccc(C(=O)NCCc3ccccn3)c2)c(C)c1,Inhibition,Plasmodium falciparum [1],94%
same,Inhibition,Plasmodium falciparum [2],94%
same,Inhibition,HepG2,0%
COc1cccc(NC(=O)Nc2cc(-c3ccc4[nH]ncc4c3)cc3c2CNC3=O)c1,Inhibition,Plasmodium falciparum [1],98%
same,Inhibition,Plasmodium falciparum [2],100%
same,Inhibition,HepG2,3%
Cc1cccc2nc(-c3cccc(-c4cccc(CNCc5cnn(-c6ccccc6)n5)c4)c3)[nH]c12.O=C(O)C(F)(F)F,Inhibition,Plasmodium falciparum [1],99%
same,Inhibition,Plasmodium falciparum [2],38%
same,Inhibition,HepG2,12%
Cc1ccn2c(N(Cc3ccccc3)C(=O)c3ccc(Cl)c(Cl)c3)c(-c3ccccc3)nc2c1,Inhibition,Plasmodium falciparum [1],95%
same,Inhibition,Plasmodium falciparum [2],0%
same,Inhibition,HepG2,0%
N#CC(NC(=O)C=Cc1ccccc1)c1ccccc1 (stereo unspecified),Inhibition,Plasmodium falciparum [1],95%
same,Inhibition,Plasmodium falciparum [2],3%
same,Inhibition,HepG2,3%
Cc1ccc(NC(=N)Nc2ncccc2OCc2c(F)cccc2Cl)cc1,Inhibition,Plasmodium falciparum [1],86%
same,Inhibition,Plasmodium falciparum [2],54%
same,Inhibition,HepG2,78%
CO/C(=C\C=C\c1cc2cc(Cl)c(Cl)cc2[nH]1)C(=O)NCCN1CCCCC1,Inhibition,Plasmodium falciparum [1],81%
same,Inhibition,Plasmodium falciparum [2],86%
same,Inhibition,HepG2,16%
CC(C)(C)c1ccc(CNC(=O)/C=C/c2ccc(-c3nc4cc(C(C)(C)C)ccc4[nH]3)cc2)cc1,Inhibition,Plasmodium falciparum [1],100%
same,Inhibition,Plasmodium falciparum [2],66%
same,Inhibition,HepG2,35%
CCNc1cc(C(=O)N[C@@H](Cc2ccccc2)[C@H](O)CNC(C)(C)Cc2cccc(OC)c2)cc(N2CCCC2=O)c1.O=CO,Inhibition,Plasmodium falciparum [1],99%
same,Inhibition,Plasmodium falciparum [2],97%
same,Inhibition,HepG2,7%
Cc1nc2ccc3ccc(CNc4ccc5c(c4)CN([C@@H](CCC(=O)O)C(=O)O)C5=O)cc3c2c(=O)[nH]1 [OSI-7904],Inhibition,Plasmodium falciparum [1],94%
same,Inhibition,Plasmodium falciparum [2],95%
same,Inhibition,HepG2,41%
COc1ccc(NC(=O)NC2CCN(c3ccnc4cc(Cl)ccc34)C2)cc1.O=C(O)C(F)(F)F (stereo unspecified),Inhibition,Plasmodium falciparum [1],100%
same,Inhibition,Plasmodium falciparum [2],69%
same,Inhibition,HepG2,10%
CC(=O)c1ccc(-n2ccnc2)cc1,Inhibition,Plasmodium falciparum [1],92%
same,Inhibition,Plasmodium falciparum [2],0%
same,Inhibition,HepG2,0%
Cc1cc(NC(=O)Nc2ccc3nc(C)oc3c2)c2cc(Cl)ccc2n1,Inhibition,Plasmodium falciparum [1],100%
same,Inhibition,Plasmodium falciparum [2],57%
same,Inhibition,HepG2,0%
Cc1sc2ncnc(Sc3nnc(N)s3)c2c1C,Inhibition,Plasmodium falciparum [1],100%
same,Inhibition,Plasmodium falciparum [2],100%
same,Inhibition,HepG2,9%
CCOC(=O)c1ccc(N=C2SC(=Cc3cc(Br)ccc3O)C(=O)N2C)cc1,Inhibition,Plasmodium falciparum [1],99%
same,Inhibition,Plasmodium falciparum [2],96%
same,Inhibition,HepG2,0%
Br.Cc1ccc2ccccc2c1CCCON1C(=N)N=C(N)NC1(C)C,Inhibition,Plasmodium falciparum [1],95%
same,Inhibition,Plasmodium falciparum [2],97%
same,Inhibition,HepG2,65%
Fc1cccc(COc2ccc(Nc3ncnc4sc(C#CCNC5CCCC5)cc34)cc2Cl)c1,Inhibition,Plasmodium falciparum [1],100%
same,Inhibition,Plasmodium falciparum [2],78%
same,Inhibition,HepG2,3%
CCNc1cc(C(=O)N[C@@H](Cc2ccccc2)[C@H](O)CNC2(C(C)C)CCC2)cc(N2CCCCS2(=O)=O)c1.Cl,Inhibition,Plasmodium falciparum [1],99%
same,Inhibition,Plasmodium falciparum [2],85%
same,Inhibition,HepG2,0%
CCCCC1(NC(=O)[C@@H](Nc2ccc(C#N)c3ccccc23)C2CCCCC2)CCCCC1.O=C(O)C(F)(F)F,Inhibition,Plasmodium falciparum [1],91%
same,Inhibition,Plasmodium falciparum [2],84%
same,Inhibition,HepG2,8%
CCNc1cc(C(=O)N[C@@H](Cc2ccccc2)[C@H](O)CNC2CCC(C)(C)C2)cc(N2CCCCS2(=O)=O)c1.Cl (stereo partly specified),Inhibition,Plasmodium falciparum [1],96%
same,Inhibition,Plasmodium falciparum [2],98%
same,Inhibition,HepG2,3%
COc1cccc2cc(C(=O)N[C@@H](CC(C)C)C(=O)N[C@H](C=NNC(=O)OC(C)(C)C)Cc3ccccc3)oc12,Inhibition,Plasmodium falciparum [1],99%
same,Inhibition,Plasmodium falciparum [2],88%
same,Inhibition,HepG2,11%
Cn1cnc2c(Nc3ccncc3)nc(-c3ccc4ccccc4c3)nc21,Inhibition,Plasmodium falciparum [1],96%
same,Inhibition,Plasmodium falciparum [2],66%
same,Inhibition,HepG2,55%
N#Cc1ccc(N(CCOc2ccc(Cl)cc2)Cc2ccccc2C(F)(F)F)cc1C(F)(F)F,Inhibition,Plasmodium falciparum [1],91%
same,Inhibition,Plasmodium falciparum [2],64%
same,Inhibition,HepG2,3%
O=c1cc(NCC2(CNCc3cn(Cc4ccccc4)c4ccccc34)CCCCC2)[nH]c2ccccc12,Inhibition,Plasmodium falciparum [1],100%
same,Inhibition,Plasmodium falciparum [2],56%
same,Inhibition,HepG2,27%
CCCC(=O)NC(c1cccs1)c1cc(Cl)c2cccnc2c1O (stereo unspecified),Inhibition,Plasmodium falciparum [1],87%
same,Inhibition,Plasmodium falciparum [2],61%
same,Inhibition,HepG2,51%
CC(CN(C)C)C(=O)Nc1ccc(-c2ccc(-c3nc4ccccc4[nH]3)cc2)cc1 (stereo unspecified),Inhibition,Plasmodium falciparum [1],99%
same,Inhibition,Plasmodium falciparum [2],83%
same,Inhibition,HepG2,2%
